The values below come from PubChem BioAssay AID1626 (SRMLSC, 2009).

Out of some 220,000 compounds screened, about 2,000 (0.91%) were called active. Roughly 2% stayed inconclusive and do not appear here. Only a sample is shown. Potency and affinity values are given separately. A number with no mark means an inactive call. Cut-off read from the data, not from the text of the source: inconclusive = inhibition above about 80% without an active follow-up result; inactive = below that; test concentration not stated here.

The nature of the test: M. tuberculosis H37Rv growth inhibitors, H37Rv strain (AID 1626).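 Note: bacteria incubated seven days before Alamar blue readout; 0% = bacteria only wells and 100% = bacteria with antibiotic wells.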 The following applies: hits give high values, concentration not given here.
On to `COc1ccc(Cl)cc1NC(=O)c1ccccc1C`, for which the inhibition was 4.11%.

Regarding `Cc1cc(C)c2nc(SC(C)C#N)cc(C)c2c1` (configuration not stated), the inhibition is 9.89%.

Consider `O=C(CN(Cc1ccco1)C(=O)c1ccccc1)Nc1ccc(Cl)c(Cl)c1`, for which the inhibition is 0.53%.

Consider `O=C(Nc1ccccc1)C12CC3CC(C1)CC(n1cnc([N+](=O)[O-])n1)(C3)C2`, for which the inhibition was 3.45%.

For the compound `O=C(Nc1cccc([N+](=O)[O-])c1)C12CC3CC(C1)CC(n1cnc([N+](=O)[O-])n1)(C3)C2`, the inhibition is 3.76%.

Regarding `O=C1c2ccsc2SCCN1Cc1ccccc1Cl`, the inhibition was 8.66%.

`COCCNC(=O)/C(C#N)=C\c1ccc(CNC(=O)C(=O)Nc2ccc(C)c(C)c2)o1`: the inhibition was -19%.

Take `CCC(=O)N1CCc2cc(S(=O)(=O)CCC(=O)NCc3ccco3)ccc21`: the inhibition was -7.3%.

Consider `O=C(c1ccc2ccccc2c1)C1CCCN(C(=O)CCn2cnnn2)C1` (configuration not stated), for which the inhibition was 3.36%.

In the case of `Cn1ccnc1C(O)c1ccccc1` (configuration not stated), the inhibition is 6.73%.

`COc1ccc(C(O)c2nccn2C)cc1` (configuration not stated): the inhibition was 4.48%.

Regarding `O=C(NN1C(=O)C2C(C1=O)C1C=CC2C12CC2)c1ccc(Cl)cc1` (configuration not stated), the inhibition is 7.63%.

For `Cc1ccc(NS(=O)(=O)c2cccc([N+](=O)[O-])c2)nc1`, the inhibition was 2.81%.

For `CC(C)C(=O)N1CCN(c2nc(-c3ccccc3)c3c(c2C#N)CCCC3)CC1`, the inhibition is 7.25%.

Regarding `CC1(C)Cc2c(C#N)c(N3CCN(C(=O)c4ccco4)CC3)nc(Cc3ccccc3)c2CO1`, the inhibition is -5.53%.

On to `CCc1nc(N2CCN(C(=O)c3ccccc3)CC2)c(C#N)c2c1COC(C)(C)C2`, for which the inhibition was -3.57%.

`Cc1ccc(-c2nnc(N3CCN(C(=O)CN4CCOCC4)CC3)c3ccccc23)cc1`: the inhibition was 0.29%.

Turning to `O=C(c1ccco1)N1CCN(c2nnc(-c3ccccc3)c3ccccc23)CC1`, the inhibition was 1.18%.

Turning to `CCC(=O)N1CCN(c2nc(-c3ccccc3)c3c(c2C#N)CCCC3)CC1`, the inhibition was 6.35%.

In the case of `O=C(/C=C/c1ccc(Br)cc1)NCc1cccs1`, the inhibition is 8.29%.

`Cc1cc(C)cc(N2C(=O)CSC2c2cccs2)c1` (configuration not stated): the inhibition was -1.33%.

For `O=C(O)c1sccc1SCc1ccc(Cl)c(Cl)c1`, the inhibition was -2.78%.

On to `O=C(CNS(=O)(=O)c1cccc(Cl)c1)Nc1ccc(-c2nc3ccccc3s2)cc1`, for which the inhibition is 1.91%.

As for `O=C1[C@@H]2[C@H](C(=O)N1Cc1cccnc1)[C@H]1C=C[C@@H]2C1`, the inhibition was 4%.

Regarding `COc1ccc(NC(=O)NCCCN2CCC(Cc3ccccc3)CC2)cc1`, the inhibition is -4.94%.

As for `C#C[C@]1(O)CCC2C3CCC4=Cc5oncc5CC4(C)C3CCC21C` (some centres not stated), the inhibition is 3.82%.

For `CCOC(=O)c1sc(N2N=C(C)C(N=Nc3cccc(C)c3)C2=O)nc1C` (configuration not stated), the inhibition was 57.3%.

Regarding `NCCOc1cnn(-c2ccccc2Cl)c(=O)c1Cl`, the inhibition was 0.22%.

Take `COc1ccc(NC(=O)N2CCCC(c3nc(-c4ccc(C(C)C)cc4)no3)C2)cc1` (configuration not stated): the inhibition was 10.7%.

As for `Cn1c(-c2ccc3c(c2)OCO3)cnc1NCc1ccccc1`, the inhibition is -5.95%.

With `Cn1c(-c2ccc3c(c2)OCO3)cnc1NCc1ccc(Cl)cc1`, the inhibition is -3.22%.

Take `CC(C)C[C@H](NC(=O)c1nc[nH]c1C(=O)NCc1ccccc1)C(=O)OCc1ccccc1`: the inhibition was -9.88%.

For `O=S(=O)(c1ccc(-n2cnnn2)cc1)N1CCC(N2CCCCC2)CC1`, the inhibition is 0.43%.

With `CC(C)CNC(=O)NC(=O)COC(=O)c1cccc(NS(=O)(=O)c2ccc(F)c(F)c2)c1`, the inhibition is 27.8%.

For `Cc1cc(C)n2c(=S)[nH]nc2n1`, the inhibition was -1.62%.

For the compound `CCCC(=O)NC(C)c1nc2ccccc2n1CC` (configuration not stated), the inhibition was 1.48%.

For `O=C(Nc1ccc(F)c(F)c1)NC1CCCCC1`, the inhibition is -11.3%.

Consider `CC(C)c1ccc(NC(=S)NC2CCCCCC2)cc1`, for which the inhibition was -13.8%.

As for `Cc1ccc(NC(=O)C2CCN(C(=O)NC3CCCCC3)CC2)cc1Cl`, the inhibition is 7.5%.

As for `O=C(Nc1ccc(Cl)cc1)NC1CCCCC1`, the inhibition is -3.67%.

As for `Cc1noc(C)c1S(=O)(=O)N1CCCCC1`, the inhibition is -4.38%.

With `CCC(C)(C)C(=O)Nc1ccc(OC)cc1[N+](=O)[O-]`, the inhibition was -0.65%.

Consider `Cc1csc(NC(=O)c2cc3c(s2)CCCCC3)n1`, for which the inhibition is 16.1%.

Consider `CCc1nnc(NC(=O)c2cc3c(s2)CCCCC3)s1`, for which the inhibition was -9.6%.

Turning to `Cc1cc(Cl)ccc1NC(=O)C1CCCN1C(=O)c1cccs1` (configuration not stated), the inhibition was 0.31%.

Regarding `CCN(CC)CCn1c(SCC(=O)NCc2ccccc2)nc2c(sc3ccccc32)c1=O`, the inhibition is 3.01%.

On to `COc1ccc(Nc2c3c(nc4ccccc24)CCCC3)cc1OC`, for which the inhibition was 8.23%.

Turning to `O=C(CSc1nnc(NC(=O)c2ccccc2C(=O)O)s1)Nc1ccccc1Cl`, the inhibition is -9.06%.

For the compound `CCOc1cc(/C=C/c2cc(C(F)(F)F)[nH]c(=O)n2)ccc1O`, the inhibition is 2.01%.

For `COc1cc(C(=O)N/N=c2/sc3ccccc3n2C)cc(OC)c1OC`, the inhibition is -5.9%.

As for `COc1ccccc1NC(=O)c1cc2ccccc2nc1C`, the inhibition was 2.95%.

As for `CCCc1cc(=O)oc2cc(OCC(=O)NCc3cccs3)ccc12`, the inhibition was 7.98%.

Take `O=C(COc1ccc2c(-c3ccccc3)cc(=O)oc2c1)NCc1cccs1`: the inhibition is 1.19%.

Turning to `COc1ccc(Cn2ccnc2CO)cc1[N+](=O)[O-]`, the inhibition was -1.53%.

Turning to `COc1cccc(-c2cc(C(=O)Nn3cnnc3)c3ccccc3n2)c1`, the inhibition was 2.95%.

Take `O=C(Nc1nc2ccccc2s1)c1cc(-c2ccco2)nc2ccccc12`: the inhibition was 13.9%.

Turning to `COc1ccc(-c2cc(C(=O)Nc3ccc(O)cc3)c3ccccc3n2)cc1OC`, the inhibition is 14.5%.

For the compound `O=C(O)c1cc(-c2ccccc2)nc2ccccc12`, the inhibition is -5.49%.

In the case of `COc1ccc(-c2cc(C(=O)Nc3nc4c(C)cccc4s3)c3ccccc3n2)cc1OC`, the inhibition was 12.1%.

As for `O=C(NC(=S)Nc1ccccc1)c1cc(-c2ccccc2)nc2ccccc12`, the inhibition is -4.77%.

For `O=C(C[n+]1ccccc1)Nc1c(Cl)cc(Cl)cc1Cl`, the inhibition was -1.93%.

In the case of `Cn1cnnc1SCC(=O)Nc1nc(-c2ccccc2)cs1`, the inhibition was -4.7%.

Regarding `COc1ccc(NC(=O)CSc2nc3c([nH]c4ccccc43)c(=O)n2C)cc1`, the inhibition is 7.61%.

Consider `Cc1ccc(OCC(=O)c2cc(C)n(CC(F)(F)F)c2C)c([N+](=O)[O-])n1`, for which the inhibition is -2.91%.

Turning to `N/C(CS(=O)(=O)c1ccccn1)=N\OC(=O)c1ccc(Cl)cc1`, the inhibition is -1.94%.

Regarding `Cn1ncc(N)c1C(=O)Nc1cccc(C(F)(F)F)c1`, the inhibition is 4.36%.

As for `O=C(c1cccc(Cl)c1)N1CCC(=O)N(C(COCc2ccccc2)Cc2ccccc2)CC1` (configuration not stated), the inhibition is -0.16%.

With `CCOC(=O)c1sc2nc3c(SCC(=O)O)cc(C(=O)c4cc(F)ccc4O)cn3c(=O)c2c1C`, the inhibition was -5.14%.

On to `Cc1ccc(Oc2nc(C(F)(F)F)nc3ccccc23)cc1`, for which the inhibition was 9.79%.

With `Cc1cc(Oc2ccc(Cl)cc2)nc(-c2ccccc2O)n1`, the inhibition is 20.4%.

Regarding `FC(F)(F)c1cc(Oc2ccc(Cl)cc2)nc(-c2ccccn2)n1`, the inhibition is 11.7%.

Regarding `CC(=O)Nc1cccc(Oc2nc(-c3ccccn3)nc3ccccc23)c1`, the inhibition is 3.26%.

For `CSc1nc(Oc2ccc(F)cc2)c2ccccc2n1`, the inhibition was 8.64%.

As to `COc1ccc(Oc2nc(-c3ccncc3)nc3ccccc23)cc1`, the inhibition was 3.37%.

As to `CC(=O)Nc1ccc(Oc2nc(-c3ccccn3)nc3ccccc23)cc1`, the inhibition is -12.6%.

With `C/C(=N\Nc1nc(-c2ccccn2)nc2ccccc12)c1ccc(F)cc1`, the inhibition was 67.4%.

On to `COc1cc(C(=O)c2nccc3cc(OC)c(OC)cc23)c([N+](=O)[O-])cc1OC`, for which the inhibition is 1.27%.

As to `COc1ccc(Nc2nnc(SCC(=O)/C=C3/N(C)c4ccccc4C3(C)C)s2)cc1`, the inhibition was 10.8%.

With `CCSc1nnc(-c2ccc(C)cc2)c2ccccc12`, the inhibition was 18.7%.

With `Cc1onc(-c2ccccc2)c1C(=O)N/N=C/c1cc(Br)c(Br)o1`, the inhibition was -1.13%.

On to `COc1ccc2nc(SCC(=O)NCCc3ccccc3)[nH]c2c1`, for which the inhibition is 0.98%.

With `O=c1[nH]c(SCc2nc3ccccc3n2Cc2ccccc2)nc2ccccc12`, the inhibition is 5.31%.

For `Fc1ccc(CSc2nncn2NCc2ccccc2)cc1`, the inhibition is -8.84%.

As for `O=C(Nc1cccc(NC(=O)c2cccs2)c1)c1ccc2c(c1)OCCO2`, the inhibition was 4%.

`O=C(NNC1=NCCC1)c1cccc(S(=O)(=O)N2CCCC2)c1`: the inhibition was -1.54%.

With `Cc1cccc(N=Cc2c(O)cc(C)oc2=O)c1`, the inhibition was 2.51%.

As to `Nc1ccc(Br)cc1C(=O)O`, the inhibition was -3.82%.

Take `Nc1ccc(Oc2cccc(Oc3ccc(N)cc3)c2)cc1`: the inhibition was 0.76%.

Consider `Cc1cc(C)cc(Oc2ccc(N)cc2)c1`, for which the inhibition is -4.94%.

For the compound `Brc1ccc2ncc(Br)cc2c1`, the inhibition was 9.05%.

Turning to `CCOC(=O)N1CCN(S(=O)(=O)c2ccc3c(c2)CCN3C(=O)CC)CC1`, the inhibition is -14.9%.

As for `CCc1ccccc1NC(=O)c1ccc(Cn2cc([N+](=O)[O-])cn2)cc1`, the inhibition is 2.06%.

With `CC(C)Cc1nnc(NS(=O)(=O)Cc2ccccc2)s1`, the inhibition was 3.7%.

As for `COc1ccc(CN(C)C(=O)CCl)cc1`, the inhibition is 17.4%.

Take `CN(Cc1ccc(Cl)cc1)C(=O)CCl`: the inhibition was 63%.

As for `CCOC(=O)c1ccc(-n2c(CN3CCN(CC)CC3)nc3ccc([N+](=O)[O-])cc3c2=O)cc1`, the inhibition was 64.1%.

Consider `CCOC(=O)c1ccc(-n2c(CN3CCOCC3)nc3ccc([N+](=O)[O-])cc3c2=O)cc1`, for which the inhibition is 69.4%.
